According to PubChem BioAssay (Tox21):
Unmarked numbers belong to inactive results. Active and inactive are the calls of the source. Calls follow the shape of the dose curve; as a rule, active = well fitted curve in the direction sought with a large enough effect in the repeat runs; inconclusive = weak or mixed curves; inactive = flat fitted curve, though single readings scatter.

Assay: qHTS assay to test for compound auto fluorescence at 590 nm (red) in HEK293 cells (AID 720679)
Settings: red autofluorescence 540/590 nm; series mostly up to 91.3 µM; fluorescence, % of fluorescent control: at the top concentration
Source text: National Center for Advancing Translational Sciences [NCATS]
NIH Chemical Genomics Center [NCGC]
U.S. Environmental Protection Agency [EPA]
National Institutes of Environmental Health Sciences [NIEHS]
National Toxicology Program [NTP]
U.S. Food and Drug Administration [FDA]
Compound auto fluorescence often interferes with screening of the compound library against various biological targets and signaling pathways. Some of these compounds may have fluorophoric properties. Such properties may interfere with the assay outputs resulting in false positives and/or negatives. To decrease such complications and ensure the compound activities are relevant in terms of biological response, the Tox21 10K compound library was screened for auto fluorescence.
From the fluorophores used as reporter signals in our screening assays, the auto fluorescence equivalencies of compounds against three fluorophores have been evaluated: Triamterene, Fluorescein and Rose Bengal sodium for blue, green and red fluorescence, respectively. The fluorescence intensities were measured using Excitation/Emission wavelengths at 405/460nm, 485/535nm and 540/590nm for blue, green and red labels, respectively. This assay includes the red fluorescence data.
Tox21 Assay Protocol Summary:
2,000 HEK293 cells in 5 uL of culture medium containing 10% dialyzed FBS per well were dispensed into black wall/clear bottom 1536-well plates using a Multidrop Combi Dispenser (Thermo Scientific). The assay plates were incubated for 4-5 hr at 37C to allow cell attachment to the well bottom, followed by the transfer of 23 nL compound or DMSO vehicle by a pintool work station (Kalypsys, San Diego, CA). After the assay plates were incubated overnight at 37C and 5% CO2, fluorescence intensities in the assay plates were measured by an Envision (PerkinElmer, Shelton, CT) plate reader using three labels for measuring blue, green and red fluorescence at […] 460, 535 and 590nm respectively.
% is scaled to controls: 0 for no effect and ±100 for the full control effect.

Going from `N#CC(Cl)Cl` to `ClC(Cl)=C(Cl)Cl`, the “fluorescence, % of fluorescent control” value falls from -0.45% to -0.473%.

Compared with `CC(C)(C)c1ccc(CSc2cnn(C(C)(C)C)c(=O)c2Cl)cc1`, `CC(Cc1ccc(C(C)(C)C)cc1)CN1C[C@@H](C)O[C@@H](C)C1` (stereo not given in full) is higher in “fluorescence, % of fluorescent control” value: -0.0092% for the first, 0.0029% for the second.

Going from `CC(=O)[O-].CC(=O)[O-].[Hg+2]` to `CC(=O)[O-].CC(=O)[O-].O.O.[Cd+2]`, the “fluorescence, % of fluorescent control” value rises from -1.08% to 0.125%.

Going from `Fc1cccc(Cl)c1CCl` to `Nc1ccc(Cc2ccc(N)c(Cl)c2)cc1Cl`, the “fluorescence, % of fluorescent control” value rises from -0.0006% to 0.545%.

First: CCCN(CC)CC1COC2(CCC(C(C)(C)C)CC2)O1 (stereo not given)
Second: CC(=O)c1cc(C(C)(C)C)cc2c1CCC2(C)C
The “fluorescence, % of fluorescent control” value of the first is higher: 0.51% for the first, 0.308% for the second.

First: CC(C)Oc1cccc(NC(=O)c2ccccc2C(F)(F)F)c1
Second: Cc1cc(C(F)(C(F)(F)F)C(F)(F)F)ccc1NC(=O)c1cccc(I)c1C(=O)NC(C)(C)CS(C)(=O)=O
The “fluorescence, % of fluorescent control” value of the first is lower: -0.556% for the first, -0.081% for the second.

First: CC(C)[C@H](C(=O)O[C@H](C#N)c1cccc(Oc2ccccc2)c1)c1ccc(Cl)cc1
Second: O=C1c2ccccc2C(=O)C1C(=O)C(c1ccccc1)c1ccc(Cl)cc1 (stereo not given)
The “fluorescence, % of fluorescent control” value of the first is higher: 0.117% for the first, -0.0112% for the second.

First: [Hg+2].[I-].[I-]
Second: O=C(Nc1ccc2[nH]ccc2c1)c1cc2cc(F)ccc2n1Cc1cccc(F)c1
The “fluorescence, % of fluorescent control” value of the first is higher: 0.375% for the first, 0.239% for the second.

Going from `CN(C)S(=O)(=O)N(SC(F)(Cl)Cl)c1ccccc1` to `O=C(CCl)Nc1ccccc1`, the “fluorescence, % of fluorescent control” value rises from -0.248% to -0.108%.

First: S=C=Nc1cccc2ccccc12
Second: c1ccc2c(c1)[nH]c1cnccc12
The “fluorescence, % of fluorescent control” value of the first is lower: 0.088% for the first, 0.0883% for the second.

Going from `CCOc1cc(C(C)(C)C)ccc1C1COC(c2c(F)cccc2F)=N1` (stereo not given) to `c1ccc(OCC2CO2)cc1` (stereo not given), the “fluorescence, % of fluorescent control” value rises from -0.0618% to 0.234%.

Compared with `CC(=O)C(Cl)(Cl)Cl`, `[CH3][Hg][Cl]` is higher in “fluorescence, % of fluorescent control” value: -0.37% for the first, -0.258% for the second.

Compared with `O=c1ssc(Cl)c1Cl`, `O=[N+]([O-])c1cc(C(F)(F)F)c(Cl)c([N+](=O)[O-])c1Cl` is lower in “fluorescence, % of fluorescent control” value: -0.28% for the first, -0.722% for the second.

First: CN(C)CCc1c[nH]c2ccc(O)cc12
Second: CC(C)(C)c1cc([N+](=O)[O-])cc(C(C)(C)C)c1O
The “fluorescence, % of fluorescent control” value of the first is higher: 0.0394% for the first, -0.053% for the second.

Going from `Cc1ccc(OP(=O)(Oc2ccccc2)Oc2ccccc2)cc1` to `CC(=O)Nc1ccc2c(c1)Cc1ccccc1-2`, the “fluorescence, % of fluorescent control” value rises from -0.583% [at 95.7 µM] to 0.0602% [at 95.7 µM].

First: CS(=O)(=O)c1ccc(C(=O)C2C(=O)CCCC2=O)c([N+](=O)[O-])c1
Second: CCCN(CCC)c1c([N+](=O)[O-])cc(S(N)(=O)=O)cc1[N+](=O)[O-]
The “fluorescence, % of fluorescent control” value of the first is lower: -0.765% [at 95.7 µM] for the first, -0.581% [at 95.7 µM] for the second.

In the case of `O=C(O)COc1nc(Cl)c(Cl)cc1Cl`, the “fluorescence, % of fluorescent control” value is reported as -1.1% [at 95.7 µM].

In the case of `CC(C)CC(C)(c1ccc(O)cc1)c1ccc(O)cc1`, the outcome is reported as “inactive”.
For `Clc1ccc(COC(Cn2ccnc2)c2ccc(Cl)cc2Cl)cc1` (stereo not given), the outcome was “inactive”.
In the case of `O=C/C(Cl)=C(/Cl)C(=O)O`, the outcome is reported as “inactive”.
With `C[C@H]1O[C@@H](O[C@H]2[C@@H](O)C[C@H](O[C@H]3[C@@H](O)C[C@H](O[C@H]4CC[C@@]5(C)[C@H](CC[C@@H]6[C@@H]5CC[C@]5(C)[C@@H](C7=CC(=O)OC7)CC[C@]65O)C4)O[C@@H]3C)O[C@@H]2C)C[C@H](O)[C@@H]1O` the outcome was “inactive”.
For `ClC1=C(Cl)C2(Cl)C3C(Cl)C=CC3C1(Cl)C2(Cl)Cl` (stereo not given), the outcome was “inactive”.

With `Clc1ccc(CSC(Cn2ccnc2)c2ccc(Cl)cc2Cl)cc1` (stereo not given) the fluorescence, % of fluorescent control was 0.517% [at 18.6 µM].

For `C[C@]12Cc3nonc3C[C@@H]1CC[C@@H]1[C@@H]2CC[C@@]2(C)[C@H]1CC[C@]2(C)O`, the “fluorescence, % of fluorescent control” value was -0.062% [at 46 µM].
